{
  "source": "PubChem BioAssay (EPA / NIEHS)",
  "note": "Several values for one entry are separate records, joined by “and”; a condition that tells them apart may be missing. Equal entries are not always repeated. A structure can be active in one record and inactive in another. Activity calls are given as the source filed them. How the source made its calls: active means hit-call score of the fitted dose curve at least 0.9, where 1 is the maximum; inactive means score below 0.9.",
  "data": [
    {"read-out": "TIMP metallopeptidase inhibitor 2 (TIMP2), TIMP2 (gene 7077)", "assay": "BSK_hDFCGF_TIMP2: BioMAP Diversity Plus: hDFCGF Assay for TIMP metallopeptidase inhibitor 2 (TIMP2) Biomarker Activity (AID 2284289)", "conditions": "primary human foreskin fibroblasts", "description": "BSK_hDFCGF is a cell-based, multiplexed-readout assay that uses foreskin fibroblast, a human skin primary cell, with measurements taken at 24 hours after chemical dosing in a 96-well plate.BSK_hDFCGF_TIMP2 is an assay component measured in the BSK_hDFCGF assay. It measures TIMP-2 antibody related to regulation of gene expression using ELISA technology.Data from the assay component BSK_hDFCGF_TIMP2 was analyzed at the endpoint, BSK_hDFCGF_TIMP2, in the positive analysis fitting direction relative to DMSO as the negative control and baseline of activity. Using a type of binding reporter, gain or loss-of-signal activity can be used to understand protein changes. To generalize the intended target to other relatable targets, this assay endpoint is annotated to the 'protease' intended target family, where the subfamily is 'matrix metalloproteinase'.\nThe levels of cell surface (or secreted, indicated by the prefix \"s\") biomarker endpoints were measured by ELISA. Overt cytotoxicity to cells in confluent adherent cultures (all systems other than the BT system) was assessed by measuring total protein levels using sulforhodamine B (SRB) staining in parallel cultures at the time of biomarker measurements, indicated as SRB endpoints. For proliferation assays for adherent cell types, individual cell types are cultured at sub-confluence and relative cell numbers quantified by SRB staining at time points optimized for each system (48 h: 3C and CASM3C systems; 72 h: BT and HDF3CGF systems; 96 h: SAg system). SRB was performed by staining cells with 0.1% SRB after fixation with 10% TCA and reading wells at 560 nm.Viability and proliferation of PBMC (T cells) was quantified by Alamar Blue reduction for the SAg and BT systems. For PBMC viability (referred to as PBMC Cytotoxicity within the assay endpoint names), cells were plated (75,000/well in a 96-well plate) and then chemical samples added for 1 h before addition of activators, SEB and TSST-1 (20 ng/mL final concentration each). Cells were incubated for 90 h. Then, Alamar Blue (20 uL/well) (Invitrogen, Cat DAL1100) was added for 6 h, and the plates were read with a fluorescence microplate reader at 546/580 nm (excitation/emission). For PBMC proliferation, cells were plated and activated as above but incubated for only 16 h prior to addition of Alamar Blue. Plates were read after 6 h.", "values": [
      {"molecule": "O=C(O)C=CC(F)(C(F)(F)F)C(F)(F)F", "outcome": "inactive"},
      {"molecule": "O=C(O)C(F)(F)OC(F)(F)C(F)(F)OC(F)(F)C(=O)O", "outcome": "inactive"},
      {"molecule": "OCC(F)(F)OC(F)(F)C(F)(F)OC(F)(F)C(F)(F)OC(F)(F)CO", "outcome": "inactive", "AC50": "8.46 µM (active)"},
      {"molecule": "COP(=O)(CCC(=O)NCO)OC", "outcome": "inactive"},
      {"molecule": "OCC(F)(F)OC(F)(F)C(F)(F)OC(F)(F)C(F)(F)OC(F)(F)F", "outcome": "inactive"},
      {"molecule": "O=S(=O)(F)C(F)(F)C(F)(F)C(F)(F)C(F)(F)C(F)(F)C(F)(F)C(F)(F)C(F)(F)F", "outcome": "inactive"},
      {"molecule": "CC(O)C(F)(F)C(F)(F)F", "note": "(configuration not stated)", "outcome": "inactive"},
      {"molecule": "NC(=O)C(F)(F)C(F)(F)F", "outcome": "inactive"},
      {"molecule": "FC(F)(F)C(F)(C(F)(F)F)C(F)(F)C(F)(F)CC1CO1", "note": "(configuration not stated)", "AC50": "0.319 µM (active)", "outcome": "inactive"},
      {"molecule": "O=C(O)C(F)(F)C(F)(F)C(=O)O", "outcome": "inactive"},
      {"molecule": "O=C(O)C(F)(OC(F)(F)C(F)(F)C(F)(F)F)C(F)(F)F", "note": "(configuration not stated)", "outcome": "inactive"},
      {"molecule": "OCC(F)(F)OC(F)(F)C(F)(F)OC(F)(F)CO", "outcome": "inactive"},
      {"molecule": "C=CC(=O)OCC(F)(F)C(F)F", "AC50": "5.95 µM (active) and 20.8 µM (active)"},
      {"molecule": "COC(=O)C(F)(F)C(F)(F)OC(F)(C(F)(F)F)C(F)(F)OC(F)=C(F)F", "note": "(configuration not stated)", "outcome": "inactive"},
      {"molecule": "O=C(O)C(F)(F)OC(F)(F)C(F)(F)OC(F)(F)F", "outcome": "inactive"}
    ]}
  ]
}
